A selection: hits, their analogues and other compounds. The true share with any hit is near 19%.
IL-1B inflam inh: qHTS for Inhibitors of Inflammasome Signaling: IL-1-beta AlphaLISA Primary Screen. activity change, % at 57.5 µM. actives 4.7% (n = 360,000). AID 743279, 2014. THP-1 LPS/ATP IL-1B secretion, AlphaLISA, 16 h; stronger effect = lower value; in the data active = activity change below about -50%; inconclusive = mostly about -30% to -49%
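THP-1 cells pretreated 1 hr with compounds (up to 57.5 uM final), then stimulated with LPS (250 ng/mL final) plus ATP (1.25 mM final); secreted IL-1B measured by AlphaLISA after 16 hr, decreased signal indicating inhibition.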
DT40 TDP1 CPT: qHTS for Inhibitors of human tyrosyl-DNA phosphodiesterase 1 (TDP1): qHTS in cells in presence of CPT. chicken DT40 Tdp1-/-;hTDP1 cells + 20 nM CPT, ATP luminescence, 48 h. Potency, µM (doses to about 46.2 µM), for inactives: top-dose activity change, negative = growth inhibition, actives largely listed as inhibitors. actives 12% (n = 420,000). AID 686979, 2013; also: potency is read from the fitted curve at half-maximal effect; nearly all actives have a fitted effect of over 55% in size
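Chicken DT40 Tdp1-/- cells complemented with human TDP1, 400 cells/well, exposed to compounds plus 20 nM camptothecin for at least 48 h at 37 C; viability read as ATP content by CellTiter-Glo luminescence.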
HT1080 IDH1KD tx: qHTS for induction of synthetic lethality in tumor cells producing 2HG: qHTS for the HT-1080-IDH1KD cell line; AID 686971, 2013; HT-1080 IDH1 knockdown viability, ATP luminescence, 48 h; Potency, µM (highest dose often 46.1 µM), without a hit: at the highest dose activity, negative = toxicity, most hits filed as cytotoxic; actives 2% (n = 360,000);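 also: potency is read from the fitted curve at half-maximal effect; 0% = DMSO wells and -100% = cell-free medium wells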
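Viability of IDH1-knockdown HT-1080 fibrosarcoma cells was assessed by CellTiter-Glo after 48 h at 37 °C with titrated compound; concentration-effect curves were classified by fit quality and response size.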
HT1080NT lethal: qHTS for induction of synthetic lethality in tumor cells producing 2HG: qHTS for the HT-1080-NT fibrosarcoma cell line | HT-1080-NT fibrosarcoma viability, CellTiter-Glo ATP luminescence, 48 h | AID 686970, 2013 | Potency, µM (highest dose often 46.1 µM), inactives show at the highest dose activity, negative = less viability, most hits filed as cytotoxic | actives 1.6% (n = 360,000);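 also: NT is the 2HG producing partner of a matched IDH1 knockdown line; potency is read from the fitted curve at half-maximal effect; 0% = DMSO-treated cells and -100% = media-only wells without cells; nearly all actives have a fitted effect of over 55% in size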
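HT-1080-NT fibrosarcoma cells (2HG-overproducing), 750 cells/well in RPMI with 5% FBS, dosed after 2 h and incubated 48 h at 37C. CellTiter-Glo luminescence normalized to DMSO and no-cell wells; concentration-response curves fitted and classed.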
DT40 TDP1 no CPT: qHTS for Inhibitors of human tyrosyl-DNA phosphodiesterase 1 (TDP1): qHTS in cells in absence of CPT; Potency, µM (doses to about 46.2 µM), inactives show top-dose activity change, negative = growth inhibition, hits mostly inhibitors; actives 15% (n = 420,000); AID 686978, 2013; DT40 Tdp1-/- hTDP1 cells, no CPT, ATP luminescence, 48 h; also: potency is read from the fitted curve at half-maximal effect; nearly all actives have a fitted effect of over 55% in size
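Cells were dispensed at 400 per well, compounds added by pin tool, plates incubated ≥48 hr at 37 °C, then CellTiter-Glo added for 30 min at room temperature before luminescence reading. Line: DT40 Tdp1-/- complemented with hTDP1; camptothecin omitted.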
* marks the source's active call; other numbers are inactive results; ? = inconclusive; . = no result given; [ ] = another dose, or the depositor's remark. Unless noted, calls follow the shape of the dose curve; as a rule, active = well fitted curve in the direction sought with a large enough effect; inconclusive = small, poorly fitted or top-dose-only effect, or another doubt; inactive = no such curve, though single readings can be large; an effect the other way counts as inactive or inconclusive. Unless noted, % is scaled to controls: 0 for no effect and ±100 for the full control effect.

SMILES | IL-1B inflam inh | DT40 TDP1 CPT | HT1080 IDH1KD tx | HT1080NT lethal | DT40 TDP1 no CPT
COc1ccc(CN(C(=O)Nc2cccc(OC)c2)C2CCN(C(C)=O)CC2)cc1 | . | -13% | . | . | -16%
COc1cccc(N=C(N)N=C(N)N)c1 | -4 | 3% | 3% | 9% | -2%
Cn1c(=O)c2c(nc(CN3CCN(c4ccccc4)CC3)n2CCc2ccccc2)n(C)c1=O | -10 | 23µM* | -3% | -1% | 23µM*
CCOc1cc(C2C(C(=O)OC)=C(C)NC3=C2C(=O)c2ccccc23)c(Br)cc1OC (stereo unspecified) | . | -30% | . | . | ?
N#Cc1cc(C(=O)c2cc(Br)ccc2O)cn(C2CCCCC2)c1=O | -80* | 13µM* | -23% | 2% | 20µM*
CCCCN(CCCC)CCNC(=O)Cn1nc(CC)n2c(cc3sc(C)cc32)c1=O | . | 15µM* | . | . | 16µM*
CC(C)(C)n1nnnc1C(c1ccccc1)N1CCN(c2ncccc2C(F)(F)F)CC1 (stereo unspecified) | -19 | 18µM* | -11% | -2% | 26µM*
O=C(NC1CC1)c1cc2cc3ccccc3nc2s1 | -1 | 23µM* | -6% | 10% | ?
CCOc1ccc(C(C(=O)NCC2CCCO2)N(C(=O)c2snc(C(N)=O)c2N)c2ccccc2F)cc1 (stereo unspecified) | -72* | 21µM* | -6% | 3% | ?
COc1ccc(CCN2CN(S(=O)(=O)c3ccc(C)cc3)c3nc4ccccc4nc32)cc1OC | 6 | 23µM* | -2% | 6% | ?
O=C(c1ccc(CNS(=O)(=O)c2cccc(Cl)c2)cc1)N1CCCC1 | 9 | 2% | 4% | 1% | -27%
Cc1ccc(C(=O)NC(=S)NNC(=O)COc2ccccc2C)cc1 | 1 | ? | -16% | -11% | ?
CCCc1cc(=O)oc2cc(OCC(=O)N3CCN(C(=O)C4COc5ccccc5O4)CC3)ccc12 (stereo unspecified) | -8 | ? | -3% | -20% | 5.8µM*
O=C(NCc1cccnc1)c1ccc(COc2ccccc2Cl)cc1 | 3 | ? | 0% | -14% | 13µM*
NS(=O)(=O)c1cccnc1Nc1cccc(C(F)(F)F)c1 | -6 | -21% | -21% | 0% | -28%
C[C@]12C(=O)N(c3cccc(Cl)c3)C(=O)N1[C@@H]1c3ccccc3OC[C@@H]1[C@H]2c1ccccc1 | -8 | 15µM* | -5% | -7% | 12µM*
Cc1cc(N(CCO)CCO)ccc1C(c1ccc(N(CCO)CCO)cc1C)c1ccccc1Cl | -68* | -29% | -6% | -14% | -7%
O=C(Nc1cccnc1)c1cc2cc(Br)ccc2o1 | ? | ? | -2% | 1% | -17%
Cc1ccc(C)c(CC(=O)N2CCCC(c3cc(C(=O)Nc4ccc5c(c4)OCO5)no3)C2)c1 (stereo unspecified) | -25 | 15µM* | ? | ? | 16µM*
Cc1ccc(NC(=O)C2CCN(S(=O)(=O)c3c(C)nn(C)c3C)CC2)c(Cl)c1 | 0 | -15% | -2% | -2% | -15%
CCN(CC)CCN(Cc1cc2cc(C)ccc2[nH]c1=O)C(=O)Nc1ccccc1OC | -22 | ? | -25% | -27% | ?
CCOCCCNC(=O)/C(C#N)=C/c1ccc(C)o1 | -13 | -11% | 24% | 18% | -22%
COc1cc(C(=O)O[C@H]2C/C(C)=C/CC[C@]3(C)O[C@@H]3C(O)C2C(C)C)cc(OC)c1OC (stereo partly specified) | ? | ? | -12% | ? | ?
CCOC(=O)c1sc(N/N=C/c2cc(Br)c(O)c(OC)c2)nc1C | 23 | ? | ? | ? | ?
O=C(COC(=O)Cc1ccc(Cl)cc1)NCc1cccs1 | 8 | -3% | 0% | 11% | -21%
SMILES | IL-1B inflam inh | DT40 TDP1 CPT | HT1080 IDH1KD tx | HT1080NT lethal | DT40 TDP1 no CPT
Cc1noc(-c2ccc(N(C)Cc3ccccc3)c([N+](=O)[O-])c2)n1 | . | 21µM* | . | . | 16µM*
Nc1ccccc1C(=O)NNc1c2ccccc2nc2ccccc12 | -2 | ? | -16% | -10% | 13µM*
O=C(NCc1cccnc1)NC1(C(F)(F)F)Oc2ccc(Cl)cc2O1 (stereo unspecified) | 28 | 10µM* | ? | -27% | 12µM*
CCCCCn1c(CCCNC(=O)c2ccccc2)nc2ccccc21 | . | 23µM* | . | . | 21µM*
COc1ccc(-n2cc(-c3ccccc3)c3c(NCCCN4CCOCC4)ncnc32)cc1 | -16 | ? | 18µM* | 21µM* | ?
CCCOC(=O)CSC1=C(C#N)C(c2ccc3c(c2)OCO3)CC(=O)N1 (stereo unspecified) | -11 | 18µM* | ? | ? | 23µM*
Cc1ccc(C(=O)C2CCN(CC(=O)NC3CCCCC3)CC2)cc1 | -18 | -27% | -27% | -18% | ?
O=C(O)CC(C(=O)O)N1C(=O)/C(=C/C=C/c2ccco2)SC1=S (stereo unspecified) | 7 | -30% | -2% | -2% | -3%
Cc1ccc(Cn2c(=N)c(C(=O)NC3CCCCC3)cc3c(=O)n4ccccc4nc32)cc1 | 6 | 5.8µM* | 18% | 11% | 6.5µM*
NS(=O)(=O)c1ccc(NC(=O)CCC(=O)c2ccc(Cl)s2)cc1 | 10 | -9% | 24% | 25% | -2%
CC(=O)NC(Cc1ccccc1)C(=O)N1CCN(C(=O)c2ccco2)CC1 (stereo unspecified) | -2 | -6% | -9% | -1% | 3%
CS(=O)(=O)N1CCCC(C(=O)NCc2ccc(F)cc2Cl)C1 (stereo unspecified) | -11 | -3% | 4% | 4% | -5%

Compound activity: PubChem BioAssay, National Center for Advancing Translational Sciences (NCATS)
